# Test results from PMC5540273 (PLoS ONE, 2017).
# Legend:
# Conditions in all cases: concentration: 1 μM, replicates: in singlicate; n = 1
# DDR2 = system: DDR2
# DLK = system: T1, DLK
# T1 construct: gene MAP3K12
# DMPK2 = system: T2, DMPK2
# T2 construct: gene CDC42BPG
# DMPK = system: DMPK
# DRAK1 = system: T3, DRAK1
# T3 construct: gene STK17A
# DRAK2 = system: T4, DRAK2
# T4 construct: gene STK17B
# DYRK1A = system: DYRK1A
# DYRK1B = system: DYRK1B
# DYRK2 = system: DYRK2
# EGFR = system: EGFR
# 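Further: KINOMEscan kinase panel screen.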
Compound,%Inh (DDR2) [%],%Inh (DLK) [%],%Inh (DMPK2) [%],%Inh (DMPK) [%],%Inh (DRAK1) [%],%Inh (DRAK2) [%],%Inh (DYRK1A) [%],%Inh (DYRK1B) [%],%Inh (DYRK2) [%],%Inh (EGFR) [%]
CCc1nc(-c2cccc(C)c2)c(-c2ccnc(NC(=O)c3ccccc3)c2)s1,1,6,8,0,0,0,18,50,10,24
FC(F)(F)c1cc(Nc2nccc(-c3c(-c4ccc(Cl)cc4)nn4ncccc34)n2)ccc1Cl [GW829351],30,0,19,0,0,0,0,0,0,24
CCC(CC)(CC)n1cnc2c(N)ncnc21 [SKF-97620],24,0,0,7,7,25,0,0,20,0
O=C(Nc1ccccc1)Nc1ccc(Oc2ccc3nccn3n2)cc1,100,18,0,6,0,0,0,30,70,23
FC(F)(F)c1ccc(-c2cc(-c3c[nH]nc3-c3ccccn3)ccn2)cc1 [GW599550],17,41,0,4,10,0,10,23,0,18
